Where a name gives a salt, the structure may show the parent alone.

The test system of the experiment is PBMC-derived induced microglia-like cells (piMGLC). The experiment can be described thus: synaptosome phagocytic index relative to DMSO control (fraction of DMSO); higher = more phagocytosis. The settings on record: concentration: 10 uM (2 uM for compounds listed in Table S2); pretreatment time: 24 h; assay time: 3 h. As to the method:
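PBMC-derived induced microglia-like cells (piMGLCs) in 96-well plates were pretreated for 24 h with CNS-penetrant library compounds (MedChemExpress HY-L028), mostly at 10 uM; Table S2 lists 9 compounds at 2 uM. pHrodo-Red-labelled human iPSC-neuron synaptosomes (3 ug/well) were then added for 3 h, and cells were fixed and imaged by confocal microscopy. Phagocytic index (synaptosome area / cell count, CellProfiler) is a mean over 3 replicate wells on different plates, normalized to the DMSO control. Compounds leaving <10% of DMSO cell count were marked toxic and given no value.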
As for `NCC(=O)CCC(=O)O` [5-Aminolevulinic_acid_(hydrochloride)], the synaptosome phagocytic index came out at 0.444.
Next, `CC(=O)OCC(=O)[C@@]1(O)CC[C@H]2[C@@H]3CCC4=CC(=O)C=C[C@]4(C)[C@H]3[C@@H](O)C[C@@]21C` [Prednisolone_acetate]: 0.605.
Next, `C[C@@]1(c2cc(NC(=O)c3ccc(C#N)cn3)ccc2F)C=CSC(N)=N1` [Atabecestat]: 0.547; `Cc1cn([C@H]2C=C[C@@H](CO)O2)c(=O)[nH]c1=O` [Stavudine]: 0.555.
For `NC(=O)[C@H](Cc1c[nH]c2ccccc12)NC(=O)CNC(=O)[C@H](CCCN=C(N)N)NC(=O)[C@@H]1C[C@@H](O)CN1C(=O)[C@@H](N)Cc1ccc(F)cc1` [Nemifitide_(diTFA)], the synaptosome phagocytic index was 0.903.
Turning to `CCOC(=O)C1=CCCC[C@H]1S(=O)(=O)Nc1ccc(F)cc1Cl` [Resatorvid], the synaptosome phagocytic index is 0.156.
As for `CC(=O)c1c(C)c2cnc(Nc3ccc(N4CCNCC4)cn3)nc2n(C2CCCC2)c1=O` [Palbociclib_(isethionate)], the figure is 0.421.
As for `CC(C)(O)CC(=O)NCCn1ccc2ncnc(Nc3ccc(Oc4cccc(C(F)(F)F)c4)c(Cl)c3)c21`, the figure is 1.04; as for `Nc1ccn([C@@H]2O[C@H](CO)[C@@H](O)[C@@H]2O)c(=O)n1` [Cytarabine], 0.44.
As for `O=C1N[C@@H](Cc2cnc[nH]2)C(=O)N2CCC[C@@H]12` [Cyclo(his-pro)_(TFA)], the figure is 0.449; as for `Cc1ccc(Nc2nccc(N(C)c3ccc4c(C)n(C)nc4c3)n2)cc1S(N)(=O)=O` [Pazopanib_(Hydrochloride)], 0.523; as for `CN1C2CCCC1CC(NC(=O)c1nn(C)c3ccccc13)C2` (stereo not given) [Granisetron_(Hydrochloride)], 0.891.
Regarding `CN(C)C(=O)c1cc2cnc(Nc3ccc(N4CCNCC4)cn3)nc2n1C1CCCC1` [Ribociclib_succinate], the synaptosome phagocytic index was 0.592.
With `CC(C)(C)CCN1C[C@@H]2C(CNC(=O)c3cc(Cl)cc(Cl)c3)[C@@H]2C1` (stereo not given in full), the synaptosome phagocytic index came out at 0.191.
Next, `OCCOCCN1CCN(C(c2ccccc2)c2ccc(Cl)cc2)CC1` (stereo not given) [Hydroxyzine_(dihydrochloride)]: 0.957; `CO[C@H]1C[C@@H]2CC[C@@H](C)[C@@](O)(O2)C(=O)C(=O)N2CCCC[C@H]2C(=O)O[C@H]([C@H](C)C[C@@H]2CC[C@@H](O)[C@H](OC)C2)CC(=O)[C@H](C)/C=C(\C)[C@@H](O)[C@@H](OC)C(=O)[C@H](C)C[C@H](C)/C=C/C=C/C=C/1C` [Rapamycin]: 0.285; `N#Cc1ccc2[nH]cc(CCCCN3CCN(c4ccc5oc(C(N)=O)cc5c4)CC3)c2c1` [Vilazodone]: 0.195.
Next, `Cn1ncc(-c2nn(C)c3ncnc(N4CCC4)c23)c1-c1ccc(C(F)(F)F)cc1`: 0.505.
Turning to `Cc1ccc(N2CCN(Cc3nc4ccccc4[nH]3)CC2)cc1C`, the synaptosome phagocytic index came out at 1.03.
Next, `C#CCNS(=O)(=O)c1ccc(CCN(Cc2cc(Cl)ccc2OCCC)C(=O)Cc2ccsc2)cc1`: 0.54; `CN(C)C(=N)NC(=N)N` [Metformin_(hydrochloride)]: 0.668; `Nc1cc(C(F)(F)F)c(-c2cc(N3CCOCC3)nc(N3CCOCC3)n2)cn1` [Buparlisib_(Hydrochloride)]: 0.429.
As for `CN1C(=O)OC(C)(C)C1=O` [Trimethadione], the figure is 0.751.
As for `C[C@@H](c1ncncc1F)[C@](O)(Cn1cncn1)c1ccc(F)cc1F` [Voriconazole], the figure is 0.893; as for `CN(C)CCC=C1c2ccccc2CCc2ccccc21` [Amitriptyline_(hydrochloride)], 0.997; as for `OC1(CN2CCC(COc3noc4cccc(O[C@@H]5CCOC5)c34)CC2)CCOCC1`, 0.793.
Turning to `CC(=O)N1CCc2c(c(N3CCCc4cc(-c5cnn(C)c5)c(C(F)F)cc43)nn2C2CCOCC2)C1`, the synaptosome phagocytic index is 0.59.
Regarding `CN(C)CCCN1c2ccccc2CCc2ccc(Cl)cc21` [Clomipramine_(hydrochloride)], the synaptosome phagocytic index came out at 0.39.
As for `Nc1nc(NC2CC2)c2ncn([C@H]3C=C[C@@H](CO)C3)c2n1` [Abacavir], the figure is 1.15.
Next, `O=C(O)c1cc(/N=N/c2ccc(S(=O)(=O)Nc3ccccn3)cc2)ccc1O` [Sulfasalazine]: 0.883; `CC1=NN(c2ccccc2)C(=O)C1` [Edaravone]: 0.555.
Regarding `CN/C(=N\CCSCc1nc[nH]c1C)NC#N` [Cimetidine], the synaptosome phagocytic index is 1.07.
As for `CN1C[C@@H]2[C@H](C1)[C@H]2CN(Cc1ccc(F)c(Cl)c1)C(=O)c1cn(C)cn1`, the figure is 0.691; as for `CC(C)CCn1c(CN2CCN(C(=O)C3CC3)CC2)nc2c1c(=O)n(C)c(=O)n2C`, 0.707.
Turning to `CCc1nc(N)nc(N)c1-c1ccc(Cl)cc1` [Pyrimethamine], the synaptosome phagocytic index turned out to be 1.01.
Regarding `Oc1c(I)cc(Cl)c2cccnc12` [Clioquinol], the synaptosome phagocytic index came to 0.393.
Next, `C#Cc1cccc(Nc2ncnc3cc(OCCOC)c(OCCOC)cc23)c1` [Erlotinib]: 0.798; `C[C@H](c1ccc(F)cc1CCCC(=O)O)N(c1cc(F)ccc1F)S(=O)(=O)c1ccc(Cl)cc1`: 0.385.
On to `COc1c(N2CCNC(C)C2)c(F)cc2c(=O)c(C(=O)O)cn(C3CC3)c12` (stereo not given) [Gatifloxacin], for which the synaptosome phagocytic index stood at 0.702.
Turning to `CCc1cc2c(cc1-c1cnn(CC(=O)N(C)C)c1)C(C)(C)c1[nH]c3cc(C#N)ccc3c1C2=O`, the synaptosome phagocytic index is 0.394.

Values taken from the supplement of paper PMC12339681.
